# Screen size: about 48,000 compounds; about 160 (0.33%) were called active. This excerpt belongs to a sample that is enriched for actives. Values without a mark were called inactive.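 How the source made its calls: active means survival measured by cellular ATP above 50% at 15 µg/ml in the first screen; inactive means the rest.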
# Assay: protection against thapsigargin ER stress killing – CSM14.1 cells, ATP luminescence, primary screen (AID 1010);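 further: cell death triggered by about 15 µM thapsigargin; ATP read 24 h after thapsigargin was added; plate controls were thapsigargin with DMSO for no effect and DMSO without thapsigargin for full effect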
# Conditions: CSM14.1 thapsigargin ER stress survival, hits give high values, screened at 15 µg/mL (by protocol)
row,Structure (SMILES),relative survival (cellular ATP)
1,COc1ccc(C2CC(=O)C3=C(C2)Nc2ccccc2NC3c2cccc(Cl)c2)cc1 (stereo unspecified),6.7%
2,CCCN1C(=O)c2ccccc2NC1c1ccc(O)c(OC)c1 (stereo unspecified),-2.6%
3,O=C1NC(=S)S/C1=C\c1ccccc1OS(=O)(=O)c1ccc([N+](=O)[O-])cc1,3.7%
4,CCOC(=O)CCc1c(C)nc2c(C)c(-c3ccc(C)cc3)[nH]n2c1=O,8.2%
5,COCCCN1C(=O)c2cccc3cccc(c23)C1=O,0.8%
6,C/C(CC(=O)Nc1ccc(Nc2ccccc2)cc1)=N\NC(=O)c1ccccc1C,16.5%
7,O=C(O)c1cc(-c2ccc(/C=N/Nc3ccc(Cl)c(Cl)c3)o2)ccc1Cl,-2.2%
8,COc1cc(/C=C2/NC(=S)NC2=O)ccc1OCc1ccccc1Cl,1.9%
9,C/C(=N\NC(=O)c1cccc([N+](=O)[O-])c1)c1cccnc1,2.9%
10,CC(C)=N/N=C1/NC(=O)C(CC(=O)Nc2ccc(C)c(C)c2)S1 (stereo unspecified),2%
11,COc1ccc(NC(=O)c2cccc(N3C(=O)c4ccc(C(=O)Nc5ccc(OC)cc5)cc4C3=O)c2)cc1,0.4%
12,O=C1C(=O)N(Cc2ccccc2)C(c2ccc(F)cc2)/C1=C(/O)c1ccccc1 (stereo unspecified),6.2%
13,CCCOc1ccc(/C=C2\C(=O)NN(c3ccccc3)C2=O)cc1OC,4.3%
14,CC1=C(C(=O)Nc2ccccc2)C(c2ccco2)N2C(=O)CSC2=N1 (stereo unspecified),2.3%
15,O=C(Nc1cccc(F)c1)c1sc2ccccc2c1Cl,1.2%
16,O=C(NCCCCOc1ccccc1)C(O)(c1ccccc1)c1ccccc1,5.8%
17,CC(=O)Nc1ccc(NC(=O)c2ccccc2-c2ccccc2C(=O)O)cc1,7.5%
18,CCn1c(C(O)c2cc(OC)ccc2OC)nc2ccccc21 (stereo unspecified),1.7%
19,NNC(=O)c1n[nH]c2c1CCCCCCCCCC2,-1.8%
20,Cc1c(C#N)c2nc3ccccc3n2c(=O)/c1=C\c1c(O)n(-c2ccc(Br)cc2)[nH]c1=O,-1.2%
21,COc1ccc(C(=O)NC(N2CCCCC2)C(Cl)(Cl)Cl)cc1OC (stereo unspecified),3.6%
22,COc1ccc(N2C(=O)c3ccc(C(=O)Nc4cccc(O)c4)cc3C2=O)cc1,2%
23,NS(=O)(=O)c1ccc(CCNC(=O)c2cccs2)cc1,-2.4%
24,COc1cc(NC(=O)COc2ccc(Br)cc2C(C)(C)C)c(OC)cc1Cl,11.7%

row,Structure (SMILES),relative survival (cellular ATP)
1,CCOc1ccc(/C=N/N2CCN(c3ccccc3OC)CC2)cc1OC,5.2%
2,COC(=O)C1=C(C)NC2=C(C(=O)CC(c3ccccc3)C2)C1c1cccc(I)c1 (stereo unspecified),22.6%
3,CCN1C(=O)/C(=C/c2ccc(NC(=O)c3ccc4ncccc4c3)cc2)SC1=S,8.8%
4,CCOc1cc(C=O)cc(I)c1OC(C)C,0.3%
5,CCCCOC(=O)C1=C(C)NC2=C(C(=O)CC(c3ccccc3)C2)C1c1ccc(O)c([N+](=O)[O-])c1 (stereo unspecified),3.8%
6,O=c1nc2cc3[nH]c4c(=O)c5ccccc5c4[nH]c3cc2n1,12.2%
7,Cc1ccc(N2C(=O)/C(=C/c3sccc3C)SC2=S)cc1,9.2%
8,CN1C(=O)C(=Cc2cc(Br)c(O)c(I)c2)C(=O)N(C)C1=O,-1%
9,CC(=O)Nc1ccc(C(=O)N2CCN(c3ccccc3)CC2)cc1,-6.3%
10,COc1ccccc1/C=C1/SC(=S)N(CCC(=O)N2c3ccccc3Sc3ccc(Cl)cc32)C1=O,10%
11,O=C(COc1ccccc1)Nc1cccc(NC(=O)c2ccco2)c1,9%
12,COc1ccccc1CC(=O)Nc1ccc(F)cc1F,6.1%
13,COc1cc(C2Nc3ccc4ccccc4c3C3=C2C(=O)CC(C)(C)C3)c(Br)cc1O (stereo unspecified),1.3%
14,Cc1c(OCC(=O)N(C)C)ccc2c3c(c(=O)oc12)CCCC3,4.4%
15,NC(=O)c1c(NC(=O)c2ccccc2F)sc2c1CCCCCC2,57.3% (active)
16,Cc1cccc(C)c1OCC(=O)Nc1sc2c(c1C(N)=O)CCC2,10.1%
17,CC(NC(=O)C(F)(Cl)C(F)(F)F)c1ccccc1 (stereo unspecified),-2.2%
18,O=S(=O)(O)c1cc(-n2nc3ccc4c(S(=O)(=O)O)cccc4c3n2)ccc1/C=C/c1ccccc1,6.1%
19,CCOc1ccc(N2C(=O)CC(NCc3cccnc3)C2=O)cc1 (stereo unspecified),5.5%
20,CC(=O)C1=C(O)C(=O)N(CC2CCCO2)C1c1ccc(C(C)C)cc1 (stereo unspecified),-5.9%
21,COc1cccc(/C=N/N2CCN(Cc3ccc(Cl)cc3)CC2)c1,-4.1%
22,COc1cc(OC)cc(C(=O)N2CCN(C)CC2)c1,4.1%
23,COc1ccc2ccccc2c1-c1cc(C(=O)NN)[nH]n1,-1%
24,COCCCNC(=O)c1ccccc1C,0.6%

row,Structure (SMILES),relative survival (cellular ATP)
1,O=C(/C=C/c1ccccc1Cl)c1ccc(NC(=O)c2cccs2)cc1,1.3%
2,COc1ccc(C2CC(=O)C3=C(C2)Nc2ccccc2NC3c2ccc(SC)cc2)cc1 (stereo unspecified),7.4%
3,N#Cc1ccc(/C=N/Nc2nc(-c3ccccc3)cs2)cc1,5.1%
4,COC(=O)C1=CNC=C(C(=O)OC)C1c1cc(C)ccc1C,10%
5,O=C(CCc1ccccc1)Nc1ccccc1-c1ccccc1,2.5%
6,O=C(NCc1cccnc1)c1cnn2c(C(F)(F)F)cc(-c3cccs3)nc12,2.5%
7,O=C1CCCC2=C1C(c1ccc(Cl)cc1)Nc1ccc(C(=O)c3ccccc3)cc1N2 (stereo unspecified),72.5% (active)
8,CC1=C(C#N)c2nc(N)c(C#N)c(C)c2/C1=C/c1ccc(-c2cccc(Cl)c2Cl)o1,-6.8%
9,Oc1c(/C=C2/C=Nc3ccccc32)sc(=S)n1Cc1ccccc1,11%
10,O=C(Nc1ccc(Cc2ccncc2)cc1)C(c1ccccc1)c1ccccc1,43.5%
11,COc1ccc(C2CC(c3cccs3)=NN2c2ccc(F)cc2)cc1OC (stereo unspecified),3.6%
12,COc1cc(C2NC(=S)NC(C)=C2C(=O)Nc2ccccc2)ccc1O (stereo unspecified),3.8%
13,Cc1[nH]n(-c2ccccc2)c(=O)c1C(c1ccc(C(F)(F)F)cc1)c1c(C)[nH]n(-c2ccccc2)c1=O,4.8%
14,COc1ccc(/C=C(/NC(=O)c2ccco2)C(=O)Nc2ccc(C(C)=O)cc2)cc1,2.4%
15,NS(=O)(=O)c1cccc(C(=O)Nc2ccc([N+](=O)[O-])cc2)c1,4.7%
16,O=C(NC1CCCCCC1)c1ccc([N+](=O)[O-])o1,-27.9%
17,COc1ccc(CCN2C(=O)CC(Cc3ccc(Cl)cc3)C2=O)cc1OC (stereo unspecified),10.7%
18,CCCCOc1ccccc1C1Nc2ccccc2NC2=C1C(=O)CC(c1ccc(OC)c(OC)c1)C2 (stereo unspecified),76.5% (active)
19,O=C1S/C(=C/c2ccccc2F)C(=O)N1CNc1ccccc1Br,2.5%
20,CC(=O)Nc1ccc(S(=O)(=O)Nc2ccc(Br)c(Cl)c2)cc1,5.8%
21,CCc1cccc(C)c1NC(=O)c1ccc(C)c([N+](=O)[O-])c1,0.4%
22,CC1(C)CC(=O)C2=C(C1)Nc1ccccc1N(C(=O)Cc1ccccc1)C2c1cccc(F)c1 (stereo unspecified),0.5%
23,COc1ccc(C(=O)Nc2sc3c(c2C(N)=O)CCCC3)cc1,13.7%
24,O=C(NNC(=O)c1cc(NC(=O)c2ccc([N+](=O)[O-])cc2)cc(C(=O)NNC(=O)c2ccccc2)c1)c1ccccc1,10%

row,Structure (SMILES),relative survival (cellular ATP)
1,Cn1cc(/C=C2/SC(=S)N(c3ccccc3)C2=O)c2ccccc21,6.8%
2,COC(=O)c1ccc(C2Nc3ccccc3NC3=C2C(=O)CC(c2ccccc2)C3)cc1 (stereo unspecified),3.7%
3,Cc1c(C(=O)Nc2ccc(NC(=O)c3ccc(C(C)(C)C)cc3)cc2)cccc1[N+](=O)[O-],0.1%
4,COc1cc(OC)cc(C(=O)Nc2cccc(S(N)(=O)=O)c2)c1,-2.7%
5,O=C1/C(=C/c2ccc(F)cc2)SC(=S)N1c1ccc(F)cc1,-1.4%
6,CSc1ccc(CN2CCN(C(=O)c3cccc(F)c3)CC2)cc1,7.7%
7,O=C1S/C(=C/c2ccc(-c3ccc(Cl)cc3Cl)o2)C(=O)N1c1ccccc1,7%
8,COC(=O)C1=C(C)NC2=C(C(=O)c3ccccc32)C1c1ccc(-c2ccc([N+](=O)[O-])cc2C)o1 (stereo unspecified),7.6%
9,CN(C)c1cccc(C(=O)N2CCN(c3cccc(Cl)c3)CC2)c1,-2.8%
10,Cc1ccc(C(=O)Nc2ccc(NC(=O)c3ccccc3)cc2)cc1S(=O)(=O)N1CCOCC1,5%
11,COc1ccc(-c2cc(C(=O)Nc3c(C)cccc3C)c3ccccc3n2)cc1,0.1%
12,COC(=O)c1ccc(/C=C2\SC(=S)N(CCCC(=O)Nc3nccs3)C2=O)cc1,-4%
13,CSCCOC(=O)COc1ccc(/C=N/NC(=O)c2ccc(CN3CCOCC3)cc2)cc1,9.5%
14,COC(=O)C1=C(C)NC2=C(C(=O)CC(c3ccc(OC)c(OC)c3)C2)C1c1ccccc1OCc1ccccc1 (stereo unspecified),60.6% (active)
15,C/C(CC(=O)Nc1cccc2ccccc12)=N\NC(=O)c1ccoc1C,5.7%
16,COc1ccc(C2CC(=O)C3=C(C2)Nc2ccccc2NC3c2cccc(C)c2)cc1 (stereo unspecified),102% (active)
17,OC1(C#Cc2ccccc2)CCN(Cc2ccccc2)CC1,-6%
18,COC(=O)C(C)NC(=O)CCC1CCCCC1 (stereo unspecified),4.2%
19,O=c1[nH]c(=S)n(-c2cccc(Cl)c2)c(O)c1/C=C1/C=CC=N1,8.4%
20,Cc1ccc(N(Cc2c(O)ccc3ccccc23)C(=O)c2cccc([N+](=O)[O-])c2)cc1,-2.5%
21,O=C(CCN1C(=O)c2cccc3cccc(c23)C1=O)OCCCc1ccncc1,5.7%
22,COc1ccc(C2CC(C(F)(F)F)n3nc(C(=O)NCCc4ccccc4)c(Cl)c3N2)cc1OC (stereo unspecified),2.7%
23,O=[N+]([O-])c1ccc(C2Nc3ccc(Br)cc3C3C=CCC32)cc1 (stereo unspecified),6.4%
24,COc1ccc(N2C(=O)/C(=C/c3cc(C)n(-c4ccc([N+](=O)[O-])cc4)c3C)C(=O)NC2=S)cc1,-5.8%

# — PubChem BioAssay AID1010 (Sanford-Burnham Center for Chemical Genomics, 2008)
